Measurements taken from PubChem BioAssay.
Unmarked numbers belong to inactive results. How the calls were made is not given here.

biological target: Pantothenate synthetase (Mycobacterium tuberculosis (strain ATCC 25618 / H37Rv)) (UniProt P9WIL5); assay: Recombinant Mtb pantothenate synthetase (PanC) inhibitors, coupled enzyme, confirmatory (AID 375); settings: coupled enzyme assay; at 10 µM, active compounds read high;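 further: 0% = full reaction with vehicle and 100% = no enzyme background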
Sequence (P9WIL5 whole entry, looked up): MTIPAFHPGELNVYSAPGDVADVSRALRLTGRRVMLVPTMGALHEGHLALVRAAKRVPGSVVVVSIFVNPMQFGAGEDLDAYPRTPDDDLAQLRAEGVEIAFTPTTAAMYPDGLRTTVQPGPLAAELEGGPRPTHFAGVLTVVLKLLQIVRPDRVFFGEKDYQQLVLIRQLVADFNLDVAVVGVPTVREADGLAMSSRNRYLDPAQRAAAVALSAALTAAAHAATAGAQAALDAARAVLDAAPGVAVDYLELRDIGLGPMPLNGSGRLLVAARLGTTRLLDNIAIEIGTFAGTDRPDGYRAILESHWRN

Row | Compound | inhibition [%]
1 | O=C(COC(=O)CCc1c[nH]c2ccccc12)NC1CCS(=O)(=O)C1 (stereo not given) | 3
2 | C#CCN1C(=O)C(O)(CC(=O)c2cc(OC)ccc2OC)c2ccccc21 (stereo not given) | 6
3 | COc1ccccc1Nc1nc2ccccc2[nH]1 | 0
4 | CCOC(=O)c1[nH]c(C)c(C(=O)Nc2ccc(C)cc2C)c1C | 1
5 | O=c1[nH]c(=O)n(C2CCCCCC2)c(O)c1C=NCc1ccc(F)cc1 | 4
6 | C[C@]12C=CC(=O)C=C1CC[C@@H]1[C@@H]2[C@@H](O)C[C@@]2(C)[C@H]1CC[C@]2(O)C(=O)COC(=O)CCC(=O)O | 0
7 | O=C(Cn1cc2c(n1)CCCCC2)N1CCc2ccccc21 | 0
8 | CCOC(=O)N1CCN(CC(=O)Nc2cc(C)nn2-c2nc3ccccc3s2)CC1 | 0
9 | Cc1ccc(C(O)c2nc3ccccc3n2C(C)C)cc1 (stereo not given) | 0
10 | Nc1nc(N2CCCCC2)nc(N(c2ccccc2)c2ccccc2)n1 | 3
11 | O=C1CCC(C(=O)N(Cc2ccco2)C2(C(=O)NC3CCCC3)CCCCC2)N1 (stereo not given) | 0
12 | COC(=O)c1ccc(NC(=O)CN2CCN(c3ccc(Cl)cc3)CC2)cc1 | 1
13 | Nc1ccc2cn[nH]c2c1 | 0
14 | COc1cc(NC(=O)c2cc(CC(C)C)on2)c(OC)cc1Cl | 5
15 | COc1cccc(NC(=O)N2CCCC2C(=O)Nc2ccc3c(c2)OCO3)c1 (stereo not given) | 4
16 | Cc1nc(NCc2ccc3c(c2)OCO3)c2oc3ccccc3c2n1 | 1
17 | CCCSc1nnc(-c2ccccc2NC(=O)CC)c(=O)[nH]1 | 0
18 | Cc1[nH]c(=O)[nH]c(=O)c1S(=O)(=O)N1CCCC(C(=O)NCc2ccco2)C1 (stereo not given) | 5
19 | Cc1nc(/N=C\N(C)C)sc1C(=O)Nc1ccccc1 | 0
20 | Cc1noc(C)c1CSc1nc2ccccc2s1 | 2

Row | Compound | inhibition [%]
21 | CN(C)C(=O)COc1ccc2cc(-c3ccccc3)c(=O)oc2c1 | 1
22 | COc1ccccc1-c1c(C)nn2c(C)c(C(C)=O)cnc12 | 3
23 | CCNC(=O)C1CC(=O)N(Cc2ccc3c(c2)OCO3)C(=Nc2ccc(OCC)cc2)S1 (stereo not given) | 0
24 | O=C(C1CCN(S(=O)(=O)N2CCC3(CC2)OCCO3)CC1)N1CCOCC1 | 0
25 | Cc1cc2n(n1)C(c1ccccc1)Nc1ccccc1-2 (stereo not given) | 7
26 | CC1CCN(c2nc3c(c(=O)n(C)c(=O)n3C)n2Cc2ccccc2)CC1 | 0
27 | COC(=O)c1cc2oc(C)cc2n1CC(=O)Nc1ccc(C)c(C)c1 | 0
28 | Cc1cc(-c2ccccc2)nnc1NCCN1CCOCC1 | 0
29 | CCCCCC1CC(CC(=O)O)C(=O)O1 (stereo not given) | 6
30 | CCOC(=O)N(C)c1ccc(C(O)(C(F)(F)F)C(F)(F)F)cc1 | 0
31 | CC1=C(C(=O)NCc2ccccn2)C2(CCC(C)CC2)OC1=O (stereo not given) | 0
32 | CCOC(=O)C1=C(C)NC(=O)NC1c1ccc(Br)s1 (stereo not given) | 1
33 | COC(=O)c1[nH]c2ccc(C)cc2c1NC(=O)CN1CCC(C)CC1 | 0
34 | CCOC(=O)c1ccc(N2Cc3cc(C)c(C)cc3C2)cc1O | 2
35 | Cc1ccccc1-c1nc(CN2CCC(C(=O)NCCCN3CCCC3)CC2)c(C)o1 | 0
36 | COC(=O)c1cc(=O)n2c(-c3ccc(OC)cc3)csc2n1 | 3
37 | CCn1ncc(C2=NOC(C(=O)NCc3ccc(Cl)cc3)C2)c1C (stereo not given) | 0
38 | CCOC(=O)C1=C(C)NC(C)=C(C(=O)OC)C1c1cccc([N+](=O)[O-])c1 (stereo not given) | 7
39 | COc1ccc(C2C(C(=O)c3sc(C)nc3C)=C(O)C(=O)N2CCN(C)C)cc1 (stereo not given) | 9
40 | O=C(Cn1ccc2ccccc2c1=O)Nc1ccc2c(c1)OCO2 | 6
